Laboratory results from PubChem BioAssay AID2073 (Sanford-Burnham Center for Chemical Genomics, 2009).
In all, about 290,000 compounds went through this assay and about 570 (0.2%) were called active. Roughly 1% stayed inconclusive and do not appear here. This is one part of a sample in which actives are shown more often than they occur. Rule as the data show it: active = inhibition mostly above about 51% (no sharp cut-off); inconclusive = no clear call, values can overlap the other calls; inactive = mostly below about 53%.

Target: Voltage-dependent N-type calcium channel subunit alpha-1B (Homo sapiens) (UniProt Q00975)
Assay: inhibitors of Mint1-CaV2.2 protein interaction, biochemical, HTRF (AID 2073)
Settings: at 20 µM, stronger effect = higher value
[1] = measured here: average of repeat tests

Voltage-dependent N-type calcium channel subunit alpha-1B (Homo sapiens), sequence (Q00975 whole entry, looked up): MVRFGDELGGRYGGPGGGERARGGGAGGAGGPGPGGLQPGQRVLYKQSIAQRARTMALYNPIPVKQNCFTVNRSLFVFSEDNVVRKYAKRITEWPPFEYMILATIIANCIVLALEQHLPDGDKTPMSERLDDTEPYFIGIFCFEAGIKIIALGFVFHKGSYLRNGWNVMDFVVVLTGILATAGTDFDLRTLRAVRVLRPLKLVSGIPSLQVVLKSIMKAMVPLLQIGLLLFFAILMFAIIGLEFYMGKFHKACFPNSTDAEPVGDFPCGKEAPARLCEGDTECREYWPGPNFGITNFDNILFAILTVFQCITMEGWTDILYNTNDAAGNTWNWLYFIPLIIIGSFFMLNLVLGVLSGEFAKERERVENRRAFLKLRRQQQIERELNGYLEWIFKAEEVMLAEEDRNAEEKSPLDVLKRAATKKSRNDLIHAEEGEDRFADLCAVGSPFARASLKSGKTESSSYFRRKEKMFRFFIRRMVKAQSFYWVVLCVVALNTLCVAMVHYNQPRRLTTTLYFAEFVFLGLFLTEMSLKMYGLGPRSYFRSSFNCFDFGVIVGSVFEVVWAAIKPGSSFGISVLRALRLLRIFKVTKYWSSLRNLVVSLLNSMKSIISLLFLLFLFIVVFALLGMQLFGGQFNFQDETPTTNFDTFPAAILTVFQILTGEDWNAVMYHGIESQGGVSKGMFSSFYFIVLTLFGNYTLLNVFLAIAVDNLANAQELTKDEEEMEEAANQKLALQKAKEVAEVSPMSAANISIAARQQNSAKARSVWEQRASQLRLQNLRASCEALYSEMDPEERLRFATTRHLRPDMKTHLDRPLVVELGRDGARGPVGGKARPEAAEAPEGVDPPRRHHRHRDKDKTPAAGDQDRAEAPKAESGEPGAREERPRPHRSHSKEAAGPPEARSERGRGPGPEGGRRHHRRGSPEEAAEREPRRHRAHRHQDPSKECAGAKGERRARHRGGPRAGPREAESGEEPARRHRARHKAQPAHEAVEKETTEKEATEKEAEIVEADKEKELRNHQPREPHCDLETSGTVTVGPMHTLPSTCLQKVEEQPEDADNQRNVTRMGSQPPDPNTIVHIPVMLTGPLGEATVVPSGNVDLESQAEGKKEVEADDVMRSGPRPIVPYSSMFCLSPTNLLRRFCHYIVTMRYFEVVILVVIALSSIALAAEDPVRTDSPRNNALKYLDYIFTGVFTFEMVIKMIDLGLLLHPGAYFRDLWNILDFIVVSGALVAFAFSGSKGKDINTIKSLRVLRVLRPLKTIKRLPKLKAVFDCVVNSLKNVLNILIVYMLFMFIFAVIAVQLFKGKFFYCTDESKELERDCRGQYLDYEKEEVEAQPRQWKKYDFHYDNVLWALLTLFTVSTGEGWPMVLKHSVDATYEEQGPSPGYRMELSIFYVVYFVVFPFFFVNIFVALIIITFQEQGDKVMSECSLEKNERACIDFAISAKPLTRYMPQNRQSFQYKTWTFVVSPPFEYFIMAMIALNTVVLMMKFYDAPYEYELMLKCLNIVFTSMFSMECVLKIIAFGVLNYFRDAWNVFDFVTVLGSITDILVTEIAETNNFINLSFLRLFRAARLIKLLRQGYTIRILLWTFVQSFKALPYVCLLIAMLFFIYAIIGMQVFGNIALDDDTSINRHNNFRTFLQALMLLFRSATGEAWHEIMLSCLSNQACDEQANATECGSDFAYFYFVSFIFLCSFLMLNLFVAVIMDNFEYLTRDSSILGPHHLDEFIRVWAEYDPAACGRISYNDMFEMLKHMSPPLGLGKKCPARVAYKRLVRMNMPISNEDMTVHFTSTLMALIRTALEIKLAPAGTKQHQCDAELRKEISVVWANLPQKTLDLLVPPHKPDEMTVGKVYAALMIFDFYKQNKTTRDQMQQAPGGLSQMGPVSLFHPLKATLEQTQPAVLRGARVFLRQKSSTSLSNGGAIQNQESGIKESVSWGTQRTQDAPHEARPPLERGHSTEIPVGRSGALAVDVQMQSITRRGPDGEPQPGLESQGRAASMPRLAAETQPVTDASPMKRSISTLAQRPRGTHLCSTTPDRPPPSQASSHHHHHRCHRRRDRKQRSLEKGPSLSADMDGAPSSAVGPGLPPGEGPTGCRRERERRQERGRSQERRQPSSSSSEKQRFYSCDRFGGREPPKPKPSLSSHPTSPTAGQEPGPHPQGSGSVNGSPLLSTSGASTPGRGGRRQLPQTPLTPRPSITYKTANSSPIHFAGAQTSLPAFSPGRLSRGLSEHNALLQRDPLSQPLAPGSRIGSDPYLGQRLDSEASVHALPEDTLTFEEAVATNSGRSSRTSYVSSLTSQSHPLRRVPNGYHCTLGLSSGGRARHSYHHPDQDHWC

Structure (SMILES) | inhibition | inhibition [1]
Cc1ccc(C(=O)N(CC(=O)NC2CCCC2)c2ccc3c(c2)OCCO3)s1 | -11% (inactive) | 
CC(/C=N/NC(=O)c1cc(-c2ccc(Cl)cc2)nc2ccccc12)=C\c1ccco1 | 37.8% (inactive) | 
O=C(Nc1ccccc1)c1ccc2nc(-c3ccco3)c(-c3ccco3)nc2c1 | 57.1% (inactive) | -4.3%
CC(C)NC(=O)C1(S(=O)(=O)c2ccccc2)CC=CC1 | 4.8% (inactive) | 
CN1CCN(C(=O)CN(c2cc(C(F)(F)F)ccc2Cl)S(C)(=O)=O)CC1 | -10.8% (inactive) | 
Cc1ccc(N2CCN(C(=S)Nc3ccccc3C)CC2)cc1 | -9.9% (inactive) | 
COc1ccc(-c2nn(-c3ccccc3)cc2/C=C(/C#N)C(N)=O)cc1[N+](=O)[O-] | 54.4% (active) | 
O=C(CN1C2CCCC1CC(NC(=O)c1ccccc1)C2)Nc1ccccc1 (stereo unspecified) | 8.3% (inactive) | 
O=C(Nc1ccc(S(=O)(=O)Nc2nccs2)cc1)c1ccc(N2C(=O)c3ccccc3C2=O)cc1 | 58.8% (active) | 
COc1ccc(-c2cc3c(=O)n(CC(=O)Nc4cccc(Cl)c4)ncn3n2)cc1 | 39.6% (inactive) | 
Cn1c(=O)c2c(n3cnnc13)-c1ccccc1CC21CCCC1 | 3.5% (inactive) | 
O=S(=O)(Nc1cc(Sc2ncn[nH]2)c(O)c2ccccc12)c1ccccc1 | 56.7% (inactive) | -21.5%
O=C1C(Cc2ccccc2)NC(=S)N1Cc1ccccc1 (stereo unspecified) | -4.6% (inactive) | 
O=C(O)c1cccc(NC(=O)c2ccc3c(c2)C(=O)N(c2cccc([N+](=O)[O-])c2)C3=O)c1 | 26.4% (inactive) | 
CC(C)(C)c1ccc(C(=O)N/N=C/c2ccc(OCCCF)cc2)cc1 | 21.6% (inactive) | 
COc1ccc(-c2cc(-c3ccco3)[nH]c(=O)c2C#N)cc1 | 24.8% (inactive) | 
Cc1ccc(CSc2nnc(SCC(=O)N/N=C/C=C/c3ccco3)s2)cc1 | 35.3% (inactive) | 
O=[N+]([O-])c1ccc(Nc2nc(NCCO)nc(N3CCCC3)n2)cc1 | 5.1% (inactive) | 
Clc1ccc(-n2nnnc2SCc2cn3ccccc3n2)cc1 | -7.5% (inactive) | 
CCOC(=O)c1ccc(N2C(=O)c3n[nH]c(C)c3C2c2ccco2)cc1 (stereo unspecified) | -2.1% (inactive) | 
O=C(COc1ccccc1[N+](=O)[O-])N/N=C/C=C/c1ccco1 | 4.5% (inactive) | 
CCCSCCCNC(=O)c1cc2c(s1)CS(=O)(=O)C2 | 2% (inactive) | 
CCn1ncc(C2=NOC(C(=O)N3CCC(C(N)=O)CC3)C2)c1C (stereo unspecified) | 2.8% (inactive) | 

Structure (SMILES) | inhibition | inhibition [1]
COc1cc(/C=C(/C#N)c2nc(-c3cc4ccccc4oc3=O)cs2)cc([N+](=O)[O-])c1O | 80.7% (active) | 
N#Cc1c(-c2ccco2)cc(-c2ccccc2)[nH]c1=O | 48.2% (inactive) | 
Cc1cc2nc3c(=O)n(Cc4ccccc4)c(=O)[nH]c3nc2cc1N | 55.1% (active) | 
O=C(CCN1C(=O)S/C(=C\c2ccccc2)C1=O)Nc1ccc(S(=O)(=O)Nc2nccs2)cc1 | -6.5% (inactive) | 
O=C(NN1C(=O)C2C(C1=O)C1C=CC2C12CC2)c1ccncc1 (stereo unspecified) | 6% (inactive) | 
COC(=O)c1ccccc1NC(=O)CN1CCC(NC(=O)c2ccc(C)cc2)CC1 | -3.1% (inactive) | 
CCN=C1NN=C(c2cc(C)n(Cc3ccco3)c2C)CS1 | 57.5% (active) | 
COc1ccc(OC)c(C2CC(=O)N3CN(c4ccccc4F)CSC3=C2C#N)c1 (stereo unspecified) | 29.3% (inactive) | 
O=C(N/N=C/c1cccc([N+](=O)[O-])c1)c1cc(-c2ccc3c(c2)OCO3)n[nH]1 | 3.3% (inactive) | 
Cc1ccc(NC(=O)c2ccccc2)cc1 | -4.2% (inactive) | 
CC(C)(C)c1ccc(OCc2ccc(C(=O)N/N=C/c3ccc(O)c(O)c3)cc2)cc1 | 57.4% (active) | 
CCCn1c(O)c(C=Nc2ccccc2)sc1=S | 35.6% (inactive) | 
CC1(C)CC(NC(=O)c2ccccc2C(=O)NC2CC(C)(C)NC(C)(C)C2)CC(C)(C)N1 | 32.5% (inactive) | 
CCOC(=O)C1C(=O)NC(SC)=C(C#N)C1c1ccccc1F (stereo unspecified) | -5.1% (inactive) | 
Nc1ccc(-c2nc3ccccc3[nH]2)cc1 | 5.5% (inactive) | 
O=C1CC(c2ccco2)Cc2nc(Nc3ccc(F)cc3)ncc21 (stereo unspecified) | 6.4% (inactive) | 
COc1ccc(Br)cc1/C=c1\sc2nc(-c3ccco3)nn2c1=O | 66.4% (active) | 
O=C(O)c1ccc(Cl)c2c1C1C=CCC1C(c1ccccn1)N2 (stereo unspecified) | 23.7% (inactive) | 
CCOC(=O)C1=C(Cc2ccc(Cl)cc2)C(=O)c2ccccc2C1=O | 66.8% (inactive) | 19.3%
CN(C)CCNc1nc2c(c(=O)[nH]c(=O)n2C)n1CC(O)COc1ccc(Cl)cc1 (stereo unspecified) | -3% (inactive) | 
CCOC(=O)C1CCCN(C(=O)c2ccc3nc(-c4ccc(OC)c(OC)c4)c(-c4ccc(OC)c(OC)c4)nc3c2)C1 (stereo unspecified) | 10.2% (inactive) | 
CC1CCN(C(=O)c2ccc3c(c2NCCO)C(=O)c2ccccc2C3=O)CC1 | -7.6% (inactive) | 
Cc1ccc(CNC(=O)c2ccc3c(c2)NC(=O)CS3)cc1 | -5.9% (inactive) | 

Structure (SMILES) | inhibition | inhibition [1]
CC1(C(=O)N2CC3(CC(c4cccc([N+](=O)[O-])c4)=NO3)C[C@H]2C(=O)NCC(N)=O)CC1 (stereo partly specified) | -4.4% (inactive) | 
CC(C)Oc1ccc(/C=C(\NC(=O)/C=C/c2ccco2)C(=O)NCCc2nc3ccccc3[nH]2)cc1 | 9.4% (inactive) | 
O=C(Nc1ccc(NC(=O)c2sc3ccccc3c2Cl)cc1Cl)c1ccco1 | 31.4% (inactive) | 
CC1CCN(C(=O)C2CCCN(S(=O)(=O)c3cccc4nsnc34)C2)CC1 (stereo unspecified) | 5.2% (inactive) | 
Nc1cc(Cl)ccc1C(=O)OCC(=O)N1CCOCC1 | 7.5% (inactive) | 
CN(C)C(=O)CCC(=O)N1CCCC(N2CCN(c3cccc(C(F)(F)F)c3)CC2)C1 (stereo unspecified) | 5.4% (inactive) | 
CCCCN(C)C(=O)CSc1nc(NCc2ccc(OC)cc2)c2ccccc2n1 | -1% (inactive) | 
Oc1ccccc1Cn1nnc2ccccc21 | 7.1% (inactive) | 
CC(NC(=O)C1CCCN(C(=O)N(C)C)C1)c1ccccc1 (stereo unspecified) | 0.8% (inactive) | 
COc1ccc(N2CSC3=C(C#N)C(c4cc(OC)ccc4OC)CC(=O)N3C2)c(OC)c1 (stereo unspecified) | 69.2% (active) | 
O=C(NCc1ccco1)c1cccn2c(=O)c3cc4ccccc4cc3nc12 | 54.4% (active) | 
COc1ccc(/C=N/NC(=O)c2ccc(CN3C(=O)c4cccc5cccc3c45)cc2)cc1O | 71.7% (inactive) | 39.7%
O=C(Nc1ccc(N2CCOCC2)cc1Cl)C1CCN(C(=O)OCc2ccccc2)CC1 | -2.8% (inactive) | 
CSc1nc(-c2ccc(C)cc2)[nH]c1S(=O)(=O)c1ccccc1 | -18.4% (inactive) | 
NC(=S)n1[nH]c(-c2ccc([N+](=O)[O-])cc2)c(N=Nc2ccc(O)cc2)c1=O | -5.9% (inactive) | 
COc1ccc(N=C2NC(=O)/C(=C\c3ccco3)S2)cc1 | 81.2% (active) | 
COC(=O)N/N=C/c1cc(N=Nc2ccccc2)ccc1O | 23.6% (inactive) | 
COC(=O)C1=C(C)NC(C)=C(C(=O)OCC2CCCO2)C1c1cccc(Br)c1 (stereo unspecified) | 13.6% (inactive) | 
Fc1ccc(Nc2nc3ccccc3s2)cc1 | 3.5% (inactive) | 
COC(=O)C1=C(C)N(CCCC(=O)O)C(=O)NC1c1ccc(-c2ccccc2)cc1 (stereo unspecified) | -4.2% (inactive) | 
CN(C)c1cccc(C(=O)OCC(=O)NC2CCCC2)c1 | 2.1% (inactive) | 
Cc1nn(C)c(Cl)c1CN1CCC(CO)(CC2CCCCO2)CC1 (stereo unspecified) | 6.5% (inactive) | 
c1ccc2c(c1)CCN(c1nc3ccccc3n3cnnc13)C2 | 3.9% (inactive) | 

Structure (SMILES) | inhibition | inhibition [1]
COCCn1c(SCc2cccnc2)nnc1-c1c[nH]c2ccccc12 | -0.4% (inactive) | 
Cc1ccc(C(=O)NCCc2nnc3ccc(SCC(=O)Nc4c(C)cc(C)cc4C)nn23)cc1 | 8.7% (inactive) | 
Cc1nnc(NC(=O)Nc2cccc(Cl)c2)s1 | -1.9% (inactive) | 
O=C1NC(=O)/C(=C\c2ccc(N3CCOCC3)o2)N1 | 71.7% (active) | 
Cc1c(NC(=O)C2(C)CCCCC2)c(=O)n(-c2ccccc2)n1C | -0.1% (inactive) | 
CNC(=S)N(CCc1ccccc1)Cc1cc2cc(OC)c(OC)cc2[nH]c1=O | 65.8% (active) | 
CCc1ccccc1NC(=S)NC1CC2CCC(C1)N2Cc1ccc(F)cc1 (stereo unspecified) | -9.8% (inactive) | 
O=C(/C=C/c1ccco1)NCC1COc2ccccc2O1 (stereo unspecified) | 11% (inactive) | 
O=C(O)C1Nc2c(Cl)cc(Cl)cc2C2C=CCC12 (stereo unspecified) | 51.5% (active) | 
CCCN1CCC(=O)N([C@H](CO)c2ccccc2)CC1 | 5.6% (inactive) | 
CCC(C)(C)n1nnnc1C(c1cc2ccc(OC)cc2[nH]c1=O)N1CCc2ccccc2C1 (stereo unspecified) | 56.9% (active) | 
COc1ccc(N=C2NC(=O)/C(=C/c3ccco3)S2)cc1 | -14.1% (inactive) | 
CCCCc1nc2sc3c(=O)n(N)cnc3c2c2c1CCCC2 | 8.9% (inactive) | 
COc1cccc2c(=O)c3cccc(N)c3[nH]c12 | 52.3% (active) | 
Cc1ccc(Cl)cc1N1CCN(C(=O)Cn2ncn3cccc3c2=O)CC1 | -1.5% (inactive) | 
CCOC(=O)c1cc2c(N)c(C(=O)c3cc(C#N)c(SC)nc3C)sc2nc1C | 8.2% (inactive) | 
CC(C)C(C(=O)O)N1C(=O)/C(=C/C=C/c2ccco2)SC1=S (stereo unspecified) | 49.5% (inactive) | 
Cc1c(C(=O)/C=C/c2cccs2)oc2ccc(F)cc12 | -6.1% (inactive) | 
CC(C)c1csc(CN2CCC(CO)(Cc3cccc(F)c3)CC2)n1 | -1.1% (inactive) | 
Cc1ccc(-c2cnn(-c3cccc([N+](=O)[O-])c3)c2N)cc1 | 22.4% (inactive) | 
CC(C)c1ccc(OCC(O)CN2CCCC2)cc1 (stereo unspecified) | -4.2% (inactive) | 
Cc1ccc(N=CC=C2OC(C)(C)C(C)(C)O2)cc1 | 1.3% (inactive) | 
NNC(=O)c1oc2nc(-c3cccs3)cc(-c3ccco3)c2c1N | 51.7% (active) | 
